The results in this text go back to PubChem BioAssay (Tox21).

“And” between values parts separate entries of the source, which are not always exact repeats. Equal values may be shown once. Results filed as inconclusive are left out. More than one record can exist for a structure, and the calls need not agree. The source made the active and inactive calls. Unless noted, calls follow the shape of the dose curve; as a rule, active = well fitted curve in the direction sought with a large enough effect in the repeat runs; inconclusive = weak or mixed curves; inactive = no such curve, though single readings can be large; an effect the other way counts as inactive or inconclusive.

The target in test [1] is Luciferin 4-monooxygenase (Photinus pyralis) (UniProt P08659). As to the kind of experiment: qHTS assay to identify small molecule inhibitors of firefly luciferase (AID 1224835). Also: nearly all actives have a fitted effect of over 25% in size. Also: potency is read from the fitted curve at half-maximal effect. Summed up:
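Quantitative HTS format; KM concentrations of both substrates. Purified P. pyralis FLuc activity quantified from luminescence images.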
(In qHTS, concentration-response curves come from the screen itself.)

Test [2] concerns the target Nuclear receptor subfamily 1 group I member 3 (Homo sapiens) (UniProt Q14994). The test can be described thus: qHTS assay to identify small molecule antagonists of the constitutive androstane receptor (CAR) signaling pathway (AID 1224838).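 Also: HepG2 cells stably expressing hCAR with CYP2B6 luciferase reporter stimulated by CITCO; nearly all actives have a fitted effect of over 40% in size.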 Also: potency is read from the fitted curve at half-maximal effect. Summed up: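 HepG2-CYP2B6-hCAR cells; 4 h pre-incubation; cpd (15 conc) + CITCO 50 nM final; 24 h, 37 C/5% CO2; ONE-Glo, luminescence.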

Test [3] shares this target. As to the kind of experiment: qHTS assay to identify small molecule agonists of the constitutive androstane receptor (CAR) signaling pathway (AID 1224839). Also: nearly all actives have a fitted effect of over 15% in size. Also: potency is read from the fitted curve at half-maximal effect.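 As to activation: HepG2 cells stably carrying human CAR and a CYP2B6 luciferase reporter; % is scaled to controls: 0 for no effect and ±100 for the full control effect.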 Summed up:
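Readout: firefly luciferase luminescence via ONE-Glo. System: HepG2 double-stable for hCAR and CYP2B6-2.2kb. Conditions: 15-point compound titration, PK11195 at 0.75 uM final, 24 h incubation.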

Test [4] in a line: qHTS assay to identify small molecule antagonists of the estrogen related receptor signaling pathway with the pleiotropic PPARgamma coactivator (PGC) from Tox21 10K library - cell viability counter screen (AID 1224840; active = well fitted cell-killing curve with a large enough effect in the repeat runs, not every such curve was filed as active; also: nearly all actives have a fitted effect of over 40% in size; also: potency is read from the fitted curve at half-maximal effect). Summed up:
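PGC/ERR cells, 2,000/well; 6 h pre-incubation 37 C/5% CO2; cpd in DMSO via pin tool; 17.5 h 37 C; CellTiter-Fluor, 30 min; fluorescence.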

Test [5] concerns the target Thyrotropin receptor (Homo sapiens) (UniProt P16473). The test can be described thus: qHTS assay to identify small molecule agonists of the thyroid stimulating hormone receptor (TSHR) signaling pathway (AID 1224843; calls by dose curve; also: nearly all actives have a fitted effect of over 45% in size; also: potency is read from the fitted curve at half-maximal effect; as to activation: % is scaled to controls: 0 for no effect and ±100 for the full control effect). Summed up:
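Cell line HEK293 with TSHR; density 800/well. Exposure 30 min RT. Readout HTRF cAMP (cAMP-d2/anti-cAMP-cryptate), 1 h RT before reading.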

Test [6] is described as follows: qHTS assay to identify small molecule agonists of the hypoxia (HIF-1) signaling pathway - cell viability counter screen (AID 1224844; calls by dose curve; also: nearly all actives have a fitted effect of over 50% in size; also: potency is read from the fitted curve at half-maximal effect). The procedure, abridged:
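ME-180 HRE-bla cells, 2,000/well, 0.5% dialyzed FBS; 5 hr settle, 17 hr compound at 37C/5% CO2; CCF4-AM reporter read first, then CellTiter-Glo luminescence after 30 min RT.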

Test [7] can be described thus: qHTS assay to identify small molecule agonists of H2AX (AID 1224845; active = well fitted activation curve with a large enough effect in the signal ratio in the repeat runs, not every such curve was filed as active; the % refers to the signal ratio; also: % is scaled to controls: 0 for no effect and ±100 for the full control effect). Summed up:
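Wild-type CHO-K1 cells plated overnight, then exposed 3 hr at 37C to compounds at 15 concentrations (0.76% DMSO). Lysed, then HTRF anti-pH2AX(S139)-cryptate/anti-H2AX-d2 detection after 24 hr at room temperature; emissions 665 and 620 nm.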

Test [8] is described as follows: qHTS assay to identify small molecule agonists of H2AX - cell viability counter screen (AID 1224847; calls by dose curve; also: nearly all actives have a fitted effect of over 30% in size; also: potency is read from the fitted curve at half-maximal effect). The procedure, abridged:
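For this counter screen, overnight-attached CHO-K1 cells received test compounds (15 concentrations, 0.76% DMSO final); 3 hr later at 37C, CellTiter-Glo reagent was added and luminescence recorded after 30 min at room temperature.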

Test [9] is described as follows: qHTS RealTime-Glo MT Cell Viability Assay in HEK293 cells - 32 hour (AID 1224868). Also: nearly all actives have a fitted effect of over 50% in size. Also: potency is read from the fitted curve at half-maximal effect. The procedure, abridged:
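Tox21 10K qHTS, HEK293, 600 cells/well, RealTime-Glo reagent co-dispensed with cells; 5 h preincubation, compound by pintool, 37 C, luminescence at 0–40 h.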

Test [10] is described as follows: A CellTox Green Cytotoxicity Assay to monitor cytotoxicity in HEK293 cells - 0 hour (AID 1224869). Also: % is scaled to controls: 0 for no effect and ±100 for the full control effect; nearly all actives have a fitted effect of over 50% in size. The procedure, abridged: (§1)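 Nonlytic real-time cytotoxicity: HEK293 + CellTox Green reagent plated, 5 h preincubation, pintool compound addition (23 nL in DMSO), 37 C for 40 h, fluorescence measured at successive time points.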
The nature of test [11]: qHTS RealTime-Glo MT Cell Viability Assay in HepG2 cells - 40 hour (AID 1224870). Also: nearly all actives have a fitted effect of over 50% in size. Also: potency is read from the fitted curve at half-maximal effect. The procedure, abridged:
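HepG2 cells mixed with RealTime-Glo MT reagents (NanoLuc plus cell-permeant prosubstrate) were seeded at 600 cells/well, incubated 5 h at 37 C/5% CO2, then pinned with compounds in DMSO; nonlytic luminescence tracked viability during 40 h treatment.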

Test [12] can be described thus: A CellTox Green Cytotoxicity Assay to monitor cytotoxicity in HEK293 cells - 40 hour (AID 1224871). Also: nearly all actives have a fitted effect of over 45% in size. Also: potency is read from the fitted curve at half-maximal effect. Summed up: as §1
Test [13] in a line: qHTS assay to identify small molecule antagonists of the constitutive androstane receptor (CAR) signaling pathway - cell viability counter screen (AID 1224837). Also: nearly all actives have a fitted effect of over 45% in size. Also: potency is read from the fitted curve at half-maximal effect. Summed up: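 HepG2-CYP2B6-hCAR cells, 2500/well, 4 hr pre-incubation; compound titration, 15 conc.; CITCO 50 nM final; 23 hr, 37 C/5% CO2; CellTiter-Fluor, fluorescence intensity.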
Test [14] can be described thus: qHTS assay to identify small molecule agonists of the hypoxia (HIF-1) signaling pathway (AID 1224846; active = well fitted activation curve with a large enough effect in the signal ratio in the repeat runs, not every such curve was filed as active; the % refers to the signal ratio; also: % is scaled to controls: 0 for no effect and ±100 for the full control effect). The procedure, abridged: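 Cell line: CellSensor HRE-bla ME-180; 2,000 cells/well; 0.5% dialyzed FBS; 5 h preincubation; DMSO compound pin transfer; 17 h, 37C, 5% CO2; CCF4-AM added; bla FRET signal scored for activation.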
The nature of test [15]: qHTS RealTime-Glo MT Cell Viability Assay in HepG2 cells - 24 hour (AID 1224867). Also: nearly all actives have a fitted effect of over 50% in size. Also: potency is read from the fitted curve at half-maximal effect. Summed up: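 Cells + NanoLuc/prosubstrate dispensed (600 cells/well) → 5 h at 37 C/5% CO2 → compounds in DMSO transferred → 40 h incubation at 37 C, luminescence read at 0, 8, 16, 24, 32, 40 h.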
Test [16] in a line: qHTS assay to identify small molecule antagonists of the estrogen related receptor signaling pathway with the pleiotropic PPARgamma coactivator (PGC) from Tox21 10K library (AID 1224841; call rule not given here). The procedure, abridged:
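PGC/ERR cell line, 2,000 cells/well; 6 h pre-incubation 37 C/5% CO2; compounds (DMSO) pinned in; 18 h, 37 C; One-Glo, 30 min RT; luminescence.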

Test [17] in a line: qHTS assay to identify small molecule agonists of the estrogen related receptor signaling pathway with the pleiotropic PPARgamma coactivator (PGC) from Tox21 10K library (AID 1224842). Also: nearly all actives have a fitted effect of over 15% in size. Also: potency is read from the fitted curve at half-maximal effect. Summed up:
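PGC/ERR reporter cells (NTP line) were seeded 2,000 per well, rested 6 h at 37 C/5% CO2, then pin-dosed with compounds in DMSO for 18 h at 37 C; luciferase read by One-Glo luminescence after 30 min at room temperature.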

The nature of test [18]: qHTS assay to identify small molecule agonists of the estrogen related receptor (ERR) signaling pathway from Tox21 library (AID 1224849; calls by dose curve; also: % is scaled to controls: 0 for no effect and ±100 for the full control effect; nearly all actives have a fitted effect of over 15% in size). As to conditions: ERR reporter cell line, ONE-Glo luciferase, 18 h. The procedure, abridged: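 ERR cells, 6 h pre-incubation 37 C/5% CO2; cpd in DMSO pinned; 18 h 37 C; ONE-Glo added, 30 min RT; luminescence read. Agonist mode, qHTS.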

The nature of test [19]: qHTS assay to identify small molecule antagonists of the estrogen related receptor (ERR) signaling pathway from Tox21 library (AID 1224848). The procedure, abridged:
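Screening used an ERR reporter line supplied by NTP, exposed for 18 h at 37 C to library compounds delivered in DMSO. Signal was luciferase luminescence developed with ONE-Glo at room temperature for 30 min.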

Chain of Thyrotropin receptor (Homo sapiens) (P16473 whole entry, looked up): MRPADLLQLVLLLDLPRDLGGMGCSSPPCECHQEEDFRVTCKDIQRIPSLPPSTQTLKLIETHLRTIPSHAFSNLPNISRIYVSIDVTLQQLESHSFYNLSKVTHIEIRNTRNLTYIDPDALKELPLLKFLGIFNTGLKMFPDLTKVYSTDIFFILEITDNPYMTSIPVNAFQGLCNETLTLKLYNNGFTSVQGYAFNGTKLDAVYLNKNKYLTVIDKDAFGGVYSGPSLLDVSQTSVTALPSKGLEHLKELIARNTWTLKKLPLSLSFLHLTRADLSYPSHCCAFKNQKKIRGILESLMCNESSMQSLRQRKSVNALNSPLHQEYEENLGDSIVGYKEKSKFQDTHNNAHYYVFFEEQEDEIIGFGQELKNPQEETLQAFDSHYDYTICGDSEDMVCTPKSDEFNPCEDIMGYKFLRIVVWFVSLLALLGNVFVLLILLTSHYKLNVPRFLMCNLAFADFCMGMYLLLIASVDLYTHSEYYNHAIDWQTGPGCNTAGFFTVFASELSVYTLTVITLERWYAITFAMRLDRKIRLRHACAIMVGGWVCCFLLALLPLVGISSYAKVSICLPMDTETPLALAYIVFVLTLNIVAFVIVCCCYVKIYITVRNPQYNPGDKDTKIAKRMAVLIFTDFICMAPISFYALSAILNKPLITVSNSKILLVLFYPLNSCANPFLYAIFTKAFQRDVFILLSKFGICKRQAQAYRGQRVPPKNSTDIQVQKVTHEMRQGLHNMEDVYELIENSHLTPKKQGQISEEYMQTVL
Chain of Luciferin 4-monooxygenase (Photinus pyralis) (P08659 whole entry, looked up): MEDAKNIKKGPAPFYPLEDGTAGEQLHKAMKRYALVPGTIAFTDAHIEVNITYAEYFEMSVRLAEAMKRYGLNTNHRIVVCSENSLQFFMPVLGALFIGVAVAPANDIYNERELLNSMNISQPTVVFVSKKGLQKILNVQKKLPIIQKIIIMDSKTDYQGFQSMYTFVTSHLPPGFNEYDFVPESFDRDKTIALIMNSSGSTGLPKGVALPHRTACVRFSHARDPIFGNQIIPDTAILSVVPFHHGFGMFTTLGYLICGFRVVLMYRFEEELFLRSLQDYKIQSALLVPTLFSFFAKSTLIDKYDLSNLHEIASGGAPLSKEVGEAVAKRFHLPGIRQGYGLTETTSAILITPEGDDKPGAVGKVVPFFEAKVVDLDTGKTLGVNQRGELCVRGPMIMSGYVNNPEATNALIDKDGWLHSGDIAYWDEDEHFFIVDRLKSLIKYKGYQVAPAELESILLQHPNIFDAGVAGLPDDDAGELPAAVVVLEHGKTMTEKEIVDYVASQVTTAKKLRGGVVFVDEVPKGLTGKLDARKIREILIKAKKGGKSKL
Chain of Nuclear receptor subfamily 1 group I member 3 (Homo sapiens) (Q14994 whole entry, looked up): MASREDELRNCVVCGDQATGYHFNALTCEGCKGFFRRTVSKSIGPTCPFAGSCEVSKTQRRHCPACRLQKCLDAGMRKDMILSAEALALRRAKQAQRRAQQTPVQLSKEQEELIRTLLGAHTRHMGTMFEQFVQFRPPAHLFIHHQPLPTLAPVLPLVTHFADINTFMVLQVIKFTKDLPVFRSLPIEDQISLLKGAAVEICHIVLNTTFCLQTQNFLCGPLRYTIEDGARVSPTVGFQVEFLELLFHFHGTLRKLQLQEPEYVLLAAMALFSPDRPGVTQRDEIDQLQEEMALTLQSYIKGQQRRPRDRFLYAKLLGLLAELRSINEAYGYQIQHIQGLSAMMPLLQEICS

As to `CCCCC(CC)COC(=O)CCCCC(=O)OCc1ccccc1` (centres undefined), the Potency result in test [1], in test [2], in test [3], in test [4], in test [5] and in test [6] was “inactive” throughout. For the same compound, the Potency entry in test [7], in test [8], in [9], in test [10], in test [11] and in [12] was “inactive” in each case.
Regarding `O=[N+]([O-])c1cccc(C(F)(F)F)c1`, the Potency entry in test [1], in [13], in test [4], in [5], in test [6] and in [7] was “inactive” throughout. For the same compound, the Potency result in test [14], in [8], in test [15], in [9], in test [11] and in [12] was “inactive” in each case.
As to `Fc1ccc(C(c2ccc(F)cc2)N2CCNCC2)cc1`, the Potency entry in test [1], in test [13], in [2], in test [3], in test [4] and in [5] was “inactive” each time. In addition, the Potency entry in test [6], in [7], in test [8], in test [15], in [10] and in [11] was “inactive” each time. Further, in test [12], the Potency entry is “inactive”.
Consider `Cc1c2ccccc2c(C)c2c1ccc1ccccc12`, for which the Potency in test [1] is 19.8 µM (active) and 31.7 µM (active); in [13], 54.5 µM (active); in [3], 5.39 µM (active) and 9.69 µM (active); in [4], 53.9 µM (active) and 27.3 µM (active); in [16], 34.4 µM (active); in test [17], 24.1 µM (active) and inactive. Also, the Potency in [5] was 27 µM (active) and 24.3 µM (active); in test [9] it was 43.2 µM (active) and 24.5 µM (active); in [12] it was 43.6 µM (active). Moreover, the Potency result in [6], in test [7], in test [8], in test [15], in test [10] and in test [11] was “inactive” each time. In test [18] (at 92.4 µM (top of the series)), the activity change, positive = activation was -83.3% (inactive) and -76.1% (inactive).
In the case of `OC1CCCc2ccccc21` (centres undefined), the Potency result in test [1], in test [13], in [2], in [3], in [4] and in [5] was “inactive” each time. For the same compound, the Potency entry in [6], in [7], in test [14], in test [8], in test [15] and in test [9] was “inactive” each time. Further, the Potency result in test [10], in test [11] and in test [12] was “inactive” in each case.
For `c1cnccn1`, the Potency entry in test [1], in test [13], in test [2], in test [3], in test [4] and in [5] was “inactive” each time. In addition, the Potency result in [6], in test [7], in test [8], in [15], in test [9] and in [10] was “inactive” each time. For the same compound, the Potency result in test [11] and in test [12] was “inactive” throughout.
As to `CCCCCCCCCCCCCC[N+](C)(C)C`, the Potency in test [1] was 68.6 µM (active); in test [13] it was 13.2 µM (active) and 27.3 µM (active); in test [2], 59.1 µM (active) and inactive; in test [4], 23.5 µM (active) and 54.4 µM (active) and inactive; in test [6], 42.2 µM (active); in test [8], 38.8 µM (active) and 50.4 µM (active). The Potency in [19] was 2.64 µM (active) and 4.32 µM (active) and 8.41 µM (active); in [15] it was 11.9 µM (active) and 21.8 µM (active) and 23.9 µM (active); in test [9] it was 9.44 µM (active) and 12.3 µM (active) and 2.13 µM (active); in [11], 7.5 µM (active) and 17.4 µM (active) and 23.9 µM (active); in test [12] it was 29.9 µM (active) and 48.9 µM (active) and 26.8 µM (active). The Potency result in test [3], in [17], in [7] and in test [10] was “inactive” in each case. In addition, the activity change, positive = activation was -50% (inactive) in test [18] (at 42.5 µM (top of the series)); -78.5% (inactive) and -74.4% (inactive) in test [18] (at 92.4 µM (top of the series)).
